Experimental data published in PubChem BioAssay AID623868 (Vanderbilt High Throughput Screening Facility, 2012).
The whole screen tested about 2,100 compounds, of which about 760 (36%) were called active.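 The calls were made as follows: active = thallium-flux fluorescence traces judged by eye to show enhanced or reduced glutamate response, manual score 1 or -1, so both directions (some results past the limit were not filed as active); inactive = the rest, including fluorescent or raised-baseline compounds.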 Not all results are given here.

Assay: non-GIRK thallium flux modulation in mGlu8 cells, confirmation, counter-screen for GIRK activator project, cell-based, HEK-293 rmGlu8, no GIRK (AID 623868);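 also: extra codes mark interference with 3 for fluorescent and 4 for baseline rise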
Details: thallium flux fluorescence, at 10 µM, actives lie on both sides, codes: 1 enhancer, -1 blocker, 0 none, thallium stimulus containing EC20 glutamate

For `CC(=O)Nc1ccc(NC(=O)CSc2nccn2Cc2ccccc2)cc1`, which manual score is on record?
Its manual score is 0 (inactive).

For `COc1cc(CNCCc2c[nH]c3ccccc23)ccc1OCc1ccc(F)cc1`, which manual score is on record?
The manual score was 0 (inactive).

Which manual score does the source give for `O=C(CSc1c[nH]c2ccccc12)NCc1ccc2c(c1)OCO2` here?
The manual score was 0 (inactive).

For `COc1cccc(NC(=O)NC2(C(F)(F)F)Oc3ccccc3O2)c1`, which manual score is on record?
Its manual score is 0 (inactive).

With `CN(CC(=O)Nn1cnnc1)S(=O)(=O)c1ccc(Br)cc1` as the compound, how does the manual score read?
Its manual score is 0 (inactive).

With `CCC(CC)c1nnc(NC(=O)c2ccc3ccccc3n2)s1` as the compound, how does the manual score read?
Its manual score is 1 (active).

Which manual score does the source give for `CC(C)c1ccccc1NC(=O)COC(=O)/C=C/c1cccc([N+](=O)[O-])c1` here?
Its manual score is 0 (inactive).

Which manual score does the source give for `O=c1c2ccccc2nc(-c2cccc(Cl)c2)n1O` here?
Its manual score is 1 (active).

With `COc1ccc(C2C(C(N)=O)=C(C)Nc3nc(-c4cccc(Cl)c4)nn32)cc1OC` (stereo not drawn) as the compound, how does the manual score read?
Its manual score is 0 (inactive).

For `CC(C)C1Cc2c(sc3[nH]c(=S)n(Cc4ccccc4)c(=O)c23)CO1` (stereo not drawn), which manual score is on record?
Its manual score is 1 (active).

With `COC(=O)C1=NN(C(=O)c2ccc(Cl)cc2)C(O)(c2ccccc2)C1` (stereo not drawn) as the compound, how does the manual score read?
Its manual score is 1 (active).

With `CCN(CC)CCn1c(=S)[nH]c2cc(Cl)ccc2c1=O` as the compound, how does the manual score read?
The manual score was 0.5 (inactive).

For `Cc1ccc(NC(=O)COn2nnc3ccc(S(=O)(=O)N(C)C)cc32)cc1F`, which manual score is on record?
The manual score was 0 (inactive).

With `CNC(=S)N/N=C/c1ccc(C(C)C)cc1` as the compound, how does the manual score read?
Its manual score is 1 (active).

Which manual score does the source give for `S=C(Nc1cccc(Cl)c1)Nc1ccccc1Oc1ccccc1` here?
The manual score was 0 (inactive).

Which manual score does the source give for `CCOc1ccc(-c2nc(-c3cccnc3)no2)cc1OCC` here?
Its manual score is 0 (inactive).

With `O=C(Nc1nnc(-c2ccc(Cl)cc2)o1)c1ccc(N2C(=O)CCC2=O)cc1` as the compound, how does the manual score read?
Its manual score is 1 (active).

Which manual score does the source give for `CCOC(=O)C1=C(CC)Nc2ccccc2N=C1NC(=O)c1ccc(S(=O)(=O)N(C)C)cc1` here?
The manual score was -0.5 (inactive).

For `COC(=O)COc1ccc(S(=O)(=O)Nc2ccccc2C(=O)OC)cc1`, which manual score is on record?
The manual score was -0.5 (inactive).

Which manual score does the source give for `COC(=O)c1ccccc1NC(=S)NC(NC(=O)c1ccco1)C(Cl)(Cl)Cl` (stereo not drawn) here?
Its manual score is 1 (active).

Which manual score does the source give for `CCCCSc1nc(N)c(NC(=O)c2ccco2)c(=O)[nH]1` here?
The manual score was 0 (inactive).

With `CC(C)(C)c1nn(-c2ccccc2)c2[nH]c(=O)c(CNCc3ccc4c(c3)OCO4)cc12` as the compound, how does the manual score read?
Its manual score is -1 (active).

For `N=c1n(CCN2CCCCC2)c2ccccc2n1CC(O)COc1ccccc1` (stereo not drawn), which manual score is on record?
The manual score was 0 (inactive).

For `S=C(NCc1ccc(Cl)cc1Cl)Nc1ccccc1`, which manual score is on record?
The manual score was 0 (inactive).

Which manual score does the source give for `CC(C)(C)c1nnc(N/N=C/c2ccccc2)n(N)c1=O` here?
The manual score was 0 (inactive).

With `c1ccc(-c2nnc3ccc(N4CCCC4)nn23)cc1` as the compound, how does the manual score read?
Its manual score is -1 (active).

For `Cc1cc2cc3c(cc2nc1SCC(=O)N1CCN(C(=O)c2ccco2)CC1)OCO3`, which manual score is on record?
Its manual score is -1 (active).

Which manual score does the source give for `Cc1ccc(S(=O)(=O)CC(=O)Nc2ccc(S(=O)(=O)Nc3onc(C)c3C)cc2)cc1` here?
Its manual score is 0 (inactive).

Which manual score does the source give for `Cc1ccc(-n2[nH]c(C)c(/C=N/c3ccccn3)c2=O)cc1` here?
Its manual score is 0.5 (inactive).

For `COc1cc(OC)cc(C(=O)Nc2nc(-c3ccccc3)c(-c3ccccc3)o2)c1`, which manual score is on record?
Its manual score is 1 (active).

Which manual score does the source give for `Clc1ccccc1-c1nnc2sc(-c3ccccn3)nn12` here?
Its manual score is 0 (inactive).

With `CCc1nnc(NS(=O)(=O)c2ccc(NC(=S)NC(=O)c3ccccc3)cc2)s1` as the compound, how does the manual score read?
Its manual score is 0 (inactive).

Which manual score does the source give for `CCOc1ccc(N2C(=O)CC(SC(=NC)Nc3ccc(F)cc3)C2=O)cc1` (stereo not drawn) here?
The manual score was 0 (inactive).

For `Cc1cc(C)c2nc(NC(=O)c3cc(C)on3)sc2c1`, which manual score is on record?
Its manual score is 1 (active).

With `Cc1cccc(-c2nc(CN3CCCC(C(=O)NC4CCCCC4)C3)c(C)o2)c1` (stereo not drawn) as the compound, how does the manual score read?
The manual score was 0 (inactive).

Which manual score does the source give for `CCOc1ccccc1NC(=O)CSc1nnc(-c2ccco2)n1Cc1ccco1` here?
Its manual score is -1 (active).

With `CCCOc1ccc(NCC(=O)Nc2ccc(C)cc2C)cc1` as the compound, how does the manual score read?
Its manual score is 0 (inactive).

Which manual score does the source give for `CC(C)(C)OC(=O)COc1cc(O)c2c(=O)cc(-c3ccccc3)oc2c1` here?
Its manual score is 0 (inactive).

For `CCCc1noc2c1/C(=N\O)CC(CC(C)SCC)C2` (stereo not drawn), which manual score is on record?
Its manual score is 0 (inactive).

For `CN(C)c1nc2n(c(=O)n1)C(C#N)CS2` (stereo not drawn), which manual score is on record?
Its manual score is 0 (inactive).

With `CCOC(=O)c1cccc(NC(=O)CSc2nnc(C3CCCCC3)n2C)c1` as the compound, how does the manual score read?
The manual score was -1 (active).

With `CC(C)CC(NS(=O)(=O)c1ccc2c(c1)oc(=O)n2C)C(=O)NC1CCCc2ccccc21` (stereo not drawn) as the compound, how does the manual score read?
The manual score was 0 (inactive).

Which manual score does the source give for `Brc1ccccc1C1=Nn2c(nnc2-c2ccccc2)SC1` here?
The manual score was 0 (inactive).

For `CC1(C)Cc2c(sc3[nH]c(=S)n(Cc4ccccc4)c(=O)c23)CO1`, which manual score is on record?
The manual score was 1 (active).

Which manual score does the source give for `CCN(CC)c1ccc2cc(C=O)c(=O)oc2c1` here?
The manual score was 3 (inactive).

Which manual score does the source give for `CC1=C(C)C(c2ccccc2)NC(=S)N1` (stereo not drawn) here?
Its manual score is 0 (inactive).

Which manual score does the source give for `CCc1cc(C(=O)NNC(=S)Nc2ccccc2C)cs1` here?
The manual score was 1 (active).

Which manual score does the source give for `S=c1[nH]cnc2scc(-c3ccccc3)c12` here?
Its manual score is 1 (active).

For `COCCN(C(=O)Cc1cccs1)C(C(=O)NCc1ccc(OC)cc1)c1ccccc1` (stereo not drawn), which manual score is on record?
Its manual score is 0 (inactive).

For `Fc1ccc2nc(Nc3nc4c(F)cccc4s3)sc2c1`, which manual score is on record?
Its manual score is 1 (active).

Which manual score does the source give for `CN1CC=C2C(C#N)=C(N)C(C#N)(C#N)[C@H](c3cccc(Cl)c3)C2C1` (stereo partly drawn) here?
Its manual score is 3 (inactive).

For `Cc1ccc(C(=O)Nc2nc(-c3ccccc3)c(-c3ccccc3)o2)cc1`, which manual score is on record?
Its manual score is 1 (active).

For `O=C(NC(=S)Nc1cccc(Cl)c1N1CCCCC1)c1ccco1`, which manual score is on record?
Its manual score is 1 (active).
